From PubChem BioAssay (NCI)
About 79,000 compounds went through this panel and 15% of them were active in at least one assay; those are over-represented in the sample as a whole. Calls of active or inactive are those of the source. No stated cut-off is given here; in the data, active means growth inhibition above about 70%; inactive means the rest.

Columns and labels:
[1] = NCI Yeast Anticancer Drug Screen. Data for the rad52 strain (AID 147);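 further: 0% = growth of vehicle-treated control cultures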; settings: S. cerevisiae rad52 mutant growth inhibition, stronger effect = higher value
Method in brief: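 Genetically altered yeast (DNA damage repair defect) treated with compound; inhibition calculated relative to vehicle.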

[2] = NCI Yeast Anticancer Drug Screen. Data for the wt1 strain (AID 149);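 further: 0% = growth of vehicle-treated wt1 cultures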; settings: S. cerevisiae wt1 strain (SPY 50644) growth inhibition, stronger effect = higher value
Method in brief: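 Each compound is tested on wt1 yeast and the loss of growth versus vehicle gives the inhibition value.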

[3] = NCI Yeast Anticancer Drug Screen. Data for the rad50EPP+ strain (AID 151);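 further: 0% = growth of vehicle-treated control cultures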; settings: S. cerevisiae rad50 mutant strain, stronger effect = higher value
Method in brief: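 Strain rad50EPP+; compound exposure; % growth inhibition vs vehicle.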

[4] = NCI Yeast Anticancer Drug Screen. Data for the mgt1 strain (AID 153); settings: S. cerevisiae mgt1 mutant growth inhibition, stronger effect = higher value
Method in brief: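 Read-out: yeast growth inhibition vs vehicle control. Strain mgt1, drawn from a panel altered in DNA damage repair or cell cycle control.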

[5] = NCI Yeast Anticancer Drug Screen. Data for the rad50 strain (AID 155);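 further: 0% = growth of vehicle-only cultures of the same strain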; settings: S. cerevisiae rad50 strain growth inhibition, stronger effect = higher value
Method in brief: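 Vehicle-treated cultures provide the reference for the growth inhibition reported for compound-exposed, repair-deficient yeast.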

[6] = NCI Yeast Anticancer Drug Screen. Data for the mec2-1 strain (AID 157); settings: S. cerevisiae mec2-1 strain, stronger effect = higher value
Method in brief: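 Cells of the genetically defined mec2-1 yeast strain are incubated with test compound. Inhibition of growth is calculated against vehicle-treated controls.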

[7] = NCI Yeast Anticancer Drug Screen. Data for the rad14 strain (AID 159);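 further: 0% = growth of vehicle-treated control cultures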; settings: S. cerevisiae rad14 strain growth inhibition, stronger effect = higher value
Method in brief: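 Inhibition of growth is reported for a repair-deficient yeast mutant following compound treatment, calculated relative to cultures that received vehicle.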

[8] = NCI Yeast Anticancer Drug Screen. Data for the sgs1 mgt1 strain (AID 161);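 further: 0% = growth of cultures given vehicle only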; settings: S. cerevisiae sgs1 mgt1 strain, stronger effect = higher value
Method in brief: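 Test agents were incubated with a DNA-repair-mutant yeast strain. Growth was then read and compared against vehicle-treated controls.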

[9] = NCI Yeast Anticancer Drug Screen. Data for the CLN2oe strain (AID 163);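 further: 0% = growth of vehicle-only control cultures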; settings: S. cerevisiae CLN2oe strain, stronger effect = higher value
Method in brief: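 Strain altered in cell-cycle control, incubated with compound; growth compared to solvent-treated controls.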

[10] = NCI Yeast Anticancer Drug Screen. Data for the cln2 rad14 strain (AID 165);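 further: 0% = growth equal to vehicle treated cultures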; settings: S. cerevisiae cln2 rad14 strain, stronger effect = higher value
Method in brief: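 The screen exposed genetically defined yeast (cln2 rad14) to test compounds and scored growth inhibition relative to vehicle-treated controls.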

[11] = NCI Yeast Anticancer Drug Screen. Data for the bub3 strain (AID 167); settings: S. cerevisiae bub3 mutant strain, stronger effect = higher value
Method in brief: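 Mutant yeast screening strain plus compound; vehicle-treated cultures serve as the 0% inhibition reference.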

[12] = NCI Yeast Anticancer Drug Screen. Data for the wt2 strain (AID 169); settings: S. cerevisiae wt2 strain growth inhibition, stronger effect = higher value
Method in brief: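 Steps: yeast strain treated with compound; growth recorded; inhibition calculated relative to cultures given vehicle alone.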

[13] = NCI Yeast Anticancer Drug Screen. Data for the mlh1 strain (AID 171);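 further: 0% = growth of vehicle-treated control cultures of the same strain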; settings: S. cerevisiae mlh1 strain growth inhibition, stronger effect = higher value
Method in brief: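 Yeast screen: mutant strain plus compound, growth scored against vehicle control wells.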

[14] = NCI Yeast Anticancer Drug Screen. Data for the sgs1 strain (AID 173);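 further: 0% = growth of vehicle-only control cultures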; settings: S. cerevisiae sgs1 mutant, stronger effect = higher value
Method in brief: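 Inhibition of yeast growth served as the measure. The mutant strain was treated with each compound, and growth was normalised to cultures receiving vehicle alone.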

[15] = NCI Yeast Anticancer Drug Screen. Data for the mlh1 rad18 strain (AID 175); settings: S. cerevisiae mlh1 rad18 strain growth inhibition, stronger effect = higher value
Method in brief: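 Compound-treated yeast growth, normalised to vehicle controls. Strain bears defined DNA repair mutations.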

[16] = NCI Yeast Anticancer Drug Screen. Data for the rad18 strain (AID 177); settings: S. cerevisiae rad18 mutant growth inhibition, stronger effect = higher value
Method in brief: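 Inhibition values reflect reduced yeast growth compared with vehicle-treated controls, using a strain engineered with a DNA damage repair defect.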

[17] = at 5.0 µM (retest, dose inferred, filed as 0.5)
[18] = at 50.0 µM (retest, dose inferred, filed as 5.0)

Measured: growth inhibition

c1ccc(N=c2nc(N3CCOCC3)ss2)cc1
active: [1]; at 33.0 µM 98% | [1]; at 100.0 µM 99% | [2]; at 33.0 µM 98% | [2]; at 100.0 µM 98% | [3]; at 100.0 µM 99% | [4]; at 11.0 µM 71% | [4]; at 33.0 µM 99% | [4]; at 100.0 µM 99% | [5]; at 33.0 µM 99% | [5]; [18] 99% | [5]; at 50.0 µM 98.6% | [5]; at 100.0 µM 99% | [6]; at 33.0 µM 99% | [6]; [18] 100% | [6]; at 50.0 µM 99.7% | [6]; at 100.0 µM 99% | [7]; at 33.0 µM 99% | [7]; at 100.0 µM 99% | [8]; [18] 100% | [8]; at 50.0 µM 98.7% | [9]; at 33.0 µM 87% | [9]; at 100.0 µM 98% | [10]; [18] 99% | [10]; at 50.0 µM 93.4% | [11]; at 33.0 µM 99% | [11]; [18] 99% | [11]; at 50.0 µM 99.3% | [11]; at 100.0 µM 99% | [12]; at 33.0 µM 98% | [12]; at 100.0 µM 99% | [13]; at 11.0 µM 73% | [13]; at 33.0 µM 99% | [13]; at 100.0 µM 99% | [14]; at 11.0 µM 87% | [14]; at 33.0 µM 99% | [14]; at 100.0 µM 99% | [15]; [18] 98% | [15]; at 50.0 µM 98.4% | [16]; at 33.0 µM 99% | [16]; at 100.0 µM 94%
inactive: [1]; at 1.2 µM -3% | [1]; at 3.7 µM 3% | [1]; at 11.0 µM 27% | [2]; at 1.2 µM -3% | [2]; at 3.7 µM 4% | [2]; at 11.0 µM 15% | [3]; at 1.2 µM -5% | [3]; at 3.7 µM 2% | [3]; at 11.0 µM 19% | [3]; at 33.0 µM 56% | [4]; at 1.2 µM -3% | [4]; at 3.7 µM 11% | [5]; at 1.2 µM -6% | [5]; at 3.7 µM 6% | [5]; [17] 19% | [5]; at 11.0 µM 51% | [6]; at 1.2 µM -4% | [6]; at 3.7 µM 7% | [6]; [17] 14% | [6]; at 11.0 µM 37% | [7]; at 1.2 µM -3% | [7]; at 3.7 µM 13% | [7]; at 11.0 µM 61% | [8]; [17] 58% | [9]; at 1.2 µM -11% | [9]; at 3.7 µM -13% | [9]; at 11.0 µM 3% | [10]; [17] -5% | [11]; at 1.2 µM -5% | [11]; at 3.7 µM 5% | [11]; [17] 8% | [11]; at 11.0 µM 56% | [12]; at 1.2 µM -1% | [12]; at 3.7 µM 18% | [12]; at 11.0 µM 53% | [13]; at 1.2 µM -1% | [13]; at 3.7 µM 14% | [14]; at 1.2 µM 7% | [14]; at 3.7 µM 37% | [15]; [17] 26% | [16]; at 1.2 µM 0% | [16]; at 3.7 µM 18% | [16]; at 11.0 µM 64%
